PubChem BioAssay AID1851 (National Center for Advancing Translational Sciences (NCATS), 2009)
“And” between values parts separate entries of the source, which are not always exact repeats. Identical values can stand only once. Hit rate of the full screen: of about 16,000 compounds, about 5,100 (32%) were called active. Roughly 25% stayed inconclusive and do not appear here. Calls come from the whole dose curve; as a rule, active = well fitted curve in the direction sought with a large enough effect; inconclusive = small, poorly fitted or top-dose-only effect, or effect the other way; inactive = no such curve, though single readings can be large or run the other way. This is one part of the list.

Molecular target: Cytochrome P450 3A4 (Homo sapiens) (UniProt P08684)
Sequence (P08684 whole entry, looked up): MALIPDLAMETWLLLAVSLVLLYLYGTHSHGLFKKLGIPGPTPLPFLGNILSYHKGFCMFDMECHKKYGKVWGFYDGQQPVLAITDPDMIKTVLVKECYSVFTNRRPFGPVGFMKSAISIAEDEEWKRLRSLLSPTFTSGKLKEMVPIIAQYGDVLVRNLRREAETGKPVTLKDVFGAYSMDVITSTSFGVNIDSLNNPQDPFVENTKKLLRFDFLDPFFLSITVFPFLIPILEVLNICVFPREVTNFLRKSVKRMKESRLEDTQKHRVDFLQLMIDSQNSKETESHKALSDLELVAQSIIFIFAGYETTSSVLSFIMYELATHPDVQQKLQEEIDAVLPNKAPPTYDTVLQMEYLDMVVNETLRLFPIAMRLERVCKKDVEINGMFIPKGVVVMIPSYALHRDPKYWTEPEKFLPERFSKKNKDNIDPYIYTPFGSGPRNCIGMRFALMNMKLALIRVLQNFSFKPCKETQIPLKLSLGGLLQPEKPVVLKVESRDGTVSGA
Test: Cytochrome panel assay with activity outcomes
Settings: recombinant CYP, pro-luciferin dealkylation, luminescence, p450-cyp3a4; series mostly up to 57.1 µM
% is set by controls: 0 for no effect and ±100 for the full control effect.

| Structure (SMILES) | activity, negative = inhibition | AC50 |
| --- | --- | --- |
| CC(C)(C)NC(=O)C(Cc1ccccc1)NS(=O)(=O)c1ccc2c(c1)CCC(=O)N2 (stereo unspecified) |  | 3.16 µM (active) |
| CCCN[C@@H](C)C(=O)Nc1ccccc1C |  | inactive |
| c1ccc2nc(C3=NCCN3)ccc2c1 |  | inactive |
| CC(C)(C)c1ccc(OCC(=O)N/N=C/c2cc(Br)ccc2OC(=O)c2ccco2)cc1 |  | inactive |
| Cc1ccc(SCCNC(=S)Nc2ccc(C)c(C)c2)cc1 |  | 6.31 µM (active) |
| N#C/C(=C\c1ccccc1)c1nc2ncccc2[nH]1 | -24% [at 2.29 µM] (inactive) |  |
| CC1CC/C(=C\c2ccc3c(c2)OCO3)C(=O)/C1=C/c1ccc2c(c1)OCO2 (stereo unspecified) |  | 1.58 µM (active) |
| Cc1cccc(C(=O)NC2CCN(C(=O)N3CCOCC3)CC2)c1 |  | inactive |
| CC1=N[C@@](C)(COC(=O)[C@]2(C)N[C@](C)(CO)CO2)COC1=O | -22.8% [at 11.4 µM] (inactive) |  |
| NC(N)=NC[C@@H]1COC2(CCCCC2)O1 |  | inactive |
| COc1ccccc1CN1CCC2(CC1)CCN(S(=O)(=O)c1ccccc1)CC2 |  | inactive |
| CC(=O)SCC[N+](C)(C)C |  | inactive |
| CC[N+](CC)(CC)CC(=O)Nc1c(C)cccc1C |  | inactive |
| Nc1ccccc1N=Nc1c(S(=O)(=O)O)cc2cc(S(=O)(=O)O)cc(O)c2c1O | -15.9% [at 11.4 µM] (inactive) |  |
| CCn1c(SCc2ccc(C#N)cc2)nnc1-c1ccc(S(=O)(=O)N2CCCCC2)cc1 |  | inactive |
| C=CC[C@@H]1C=C[C@H](Oc2ccc(C)cc2)[C@H](COC(=O)NCc2cccc3ccccc23)O1 |  | 3.16 µM (active) |
| COc1cccc(-c2csc(N3CCN(CC(=O)NNC(=O)c4ccc(Cl)cc4)CC3)n2)c1 |  | 11.2 µM (active) |
| Cc1cccc(OC(=O)CN2C(=O)C3C4CCC(C4)C3C2=O)c1C (stereo unspecified) |  | 14.1 µM (active) |
| CCCCC(C=O)NC(=O)C(CC(C)C)NC(=O)OCc1ccccc1 (stereo unspecified) |  | 15.8 µM (active) |
| CC(C)(C)NCC[C@@H](O)c1cc(C(F)(F)F)nc2c(C(F)(F)F)cccc12 | -13.6% [at 11.4 µM] (inactive) |  |
| O=C(/C=C/c1cccc(Cl)c1)Nc1ccncc1 |  | 0.178 µM (active) |

| Structure (SMILES) | activity, negative = inhibition | AC50 |
| --- | --- | --- |
| O=C(CCCCn1c(=O)c2ccccc2n(CC(=O)NC2CCCC2)c1=O)NC1CCCC1 |  | 5.01 µM (active) |
| CCCCCCCCCCCCC/C=C\[C@@H](O)[C@@H](N)CO |  | inactive |
| CCOC(=O)c1c(C)n(C)c2ccc(OC(=O)c3ccco3)cc12 |  | 15.8 µM (active) |
| Cc1cnc(CNc2cc(-c3ccoc3)ncn2)cn1 |  | inactive |
| O=C(O)/C=C/C(=O)Nc1ccccc1-c1ccccc1 |  | inactive |
| O=C(NNC(=O)C1CCCCC1)c1cnccn1 | -0.435% [at 2.29 µM] (inactive) |  |
| c1ccc2cc(-c3csnn3)ccc2c1 |  | inactive |
| COc1ccccc1-c1cc(NCc2ccccc2)ncn1 |  | inactive |
| S=C(NCc1ccco1)N1CCN(Cc2ccco2)CC1 | -5.09% [at 2.29 µM] (inactive) |  |
| CCN1CCN(c2cc(=O)n(-c3cc(Cl)ccc3C)c(=O)[nH]2)CC1 |  | inactive |
| Cc1ccc(C(=O)Nc2cc3c(oc2=O)CCCC3=O)cc1 |  | inactive |
| CC(C)(C)Cn1nc(-c2ccc(Cl)cc2)c2c(N)ncnc21 |  | inactive |
| CCOc1ccc(C(=O)NC(=S)N(Cc2ccccc2)Cc2ccccc2)cc1 |  | 10 µM (active) |
| O=c1n(CCCN2CCN(c3cccc(Cl)c3)CC2)nc2ccccn12 |  | inactive |
| O=C(N/N=C1/C[C@@H](O)[C@@H](O)[C@@H]2[C@@H]3C(=O)N(Cc4ccccc4)C(=O)[C@H]3CC[C@@H]12)OCc1ccccc1 | -17.8% [at 11.4 µM] (inactive) |  |
| CNc1nc(-c2ccccc2Cl)nc2ccccc12 |  | 25.1 µM (active) |
| COc1ccccc1N/C(=N/S(=O)(=O)c1ccc(C)cc1)c1ccc(Cl)cc1 |  | 2.24 µM (active) |
| c1cncc(-c2cc(-n3ccnc3)ncn2)c1 |  | 1.58 µM (active) |
| COc1cccc(-c2ccc3ncnc(NC4CC4)c3c2)c1 |  | 2 µM (active) |
| CCc1ccc(N2CC(C(=O)NC3=NCCS3)CC2=O)cc1 (stereo unspecified) | 3.42% [at 2.29 µM] (inactive) |  |
| Cc1cc2c(nc1C)CCCCN2C[C@H](O)CN1CCCc2nc(-c3ccc(Br)cc3)ccc21 | -29.7% [at 11.4 µM] (inactive) |  |

| Structure (SMILES) | activity, negative = inhibition | AC50 |
| --- | --- | --- |
| CCOc1ccc(C2=[N+]([O-])C(C)(C)N(O)C2(C)C)cc1 |  | inactive |
| O=C(O)NCc1ccccc1 (tested in a mixture with another compound) | -3.33% [at 11.4 µM] (inactive) |  |
| COc1ccc(Oc2ncc3nc(-c4cc(F)cc(F)c4)c(=O)n(C)c3n2)cc1 |  | 5.01 µM (active) |
| Cc1ccc(C(=O)CSc2nc(C)cc(=O)[nH]2)cc1 |  | inactive |
| O=C(O)c1cccnc1SCC(=O)N1CCCCCC1 |  | inactive |
| Cc1noc(C)c1-c1nccc(-n2ccnc2)n1 |  | 1.26 µM (active) |
| c1ccc(CNc2ncncc2-c2ccc3c(c2)OCO3)cc1 |  | 0.501 µM (active) |
| COCn1c2ccccc2c2nnc(C(C)=O)nc21 | 7.63% [at 11.4 µM] (inactive) and -20.9% [at 11.4 µM] (inactive) |  |
| CS(=O)(=O)c1nc2ccccc2n1Cc1ccccc1 |  | inactive |
| Cc1cc(/C=N/n2cnnc2)c(C)n1-c1ccc(OCc2ccccc2F)cc1 |  | 0.224 µM (active) |
| NS(=O)(=O)c1cc2c(cc1Cl)N[C@@H](CC1CCCC1)NS2(=O)=O |  | inactive |
| CC(OC(=O)Cn1c(C(F)(F)F)nc2ccccc21)C(N)=O (stereo unspecified) |  | inactive |
| CC(C)n1cc(/C=C2/SC(=O)N(CC(=O)Nc3ccc4c(c3)OCO4)C2=O)c2ccccc21 |  | 0.316 µM (active) |
| O=C(Nc1ccccc1N1CCN(C(=O)c2ccccc2)CC1)c1cc(Br)ccc1Cl |  | 3.55 µM (active) |
| O=C(Nc1ccc(Cl)cc1Cl)c1cccc(N2C(=O)C=CC2=O)c1 |  | 1.26 µM (active) |
| COc1cccc(Sc2cc(N3CCOCC3)nc(-c3ccccc3)n2)c1 |  | 0.794 µM (active) |
| CN1CCN(C(c2ccccc2)c2ccccc2)CC1 |  | inactive |
| O=C(O)C[C@H](Cc1ccccc1)C(=O)O | -6.62% [at 11.4 µM] (inactive) |  |
| N#Cc1c(-n2ccnc2)cccc1-n1ccnc1 |  | 2 µM (active) |
